Results taken from PubChem BioAssay (NCI).
This is part of a sample that, as a whole, favours compounds with a hit. Of some 79,000 tested, about 15% had one in any assay. The source made the active and inactive calls. Rule as the data show it: active = growth inhibition above about 70%; inactive = the rest.

Tests used:
[1] = NCI Yeast Anticancer Drug Screen. Data for the rad52 strain (AID 147);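 also: 0% = growth of vehicle-treated control cultures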; conditions: S. cerevisiae rad52 mutant growth inhibition, active compounds read high
Procedure, shortened: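 Genetically altered yeast (DNA damage repair defect) treated with compound; inhibition calculated relative to vehicle.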

[2] = NCI Yeast Anticancer Drug Screen. Data for the wt1 strain (AID 149);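 also: 0% = growth of vehicle-treated wt1 cultures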; conditions: S. cerevisiae wt1 strain (SPY 50644) growth inhibition, active compounds read high
Procedure, shortened: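 Vehicle-normalised growth inhibition; strain wt1; compound exposure.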

[3] = NCI Yeast Anticancer Drug Screen. Data for the rad50EPP+ strain (AID 151);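 also: 0% = growth of vehicle-treated control cultures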; conditions: S. cerevisiae rad50 mutant strain, active compounds read high
Procedure, shortened: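 Strain rad50EPP+; compound exposure; % growth inhibition vs vehicle.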

[4] = NCI Yeast Anticancer Drug Screen. Data for the rad50 strain (AID 155);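 also: 0% = growth of vehicle-only cultures of the same strain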; conditions: S. cerevisiae rad50 strain growth inhibition, active compounds read high
Procedure, shortened: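 A DNA repair-deficient yeast mutant serves as the test organism; compound-induced growth inhibition is calculated against vehicle-treated cells.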

[5] = NCI Yeast Anticancer Drug Screen. Data for the mec2-1 strain (AID 157); conditions: S. cerevisiae mec2-1 strain, active compounds read high
Procedure, shortened: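 Cells of the genetically defined mec2-1 yeast strain are incubated with test compound. Inhibition of growth is calculated against vehicle-treated controls.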

[6] = NCI Yeast Anticancer Drug Screen. Data for the rad14 strain (AID 159);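 also: 0% = growth of vehicle-treated control cultures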; conditions: S. cerevisiae rad14 strain growth inhibition, active compounds read high
Procedure, shortened: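 Vehicle-treated cultures served as the baseline for growth inhibition of a DNA repair-mutant yeast strain exposed to each compound.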

[7] = NCI Yeast Anticancer Drug Screen. Data for the sgs1 mgt1 strain (AID 161);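 also: 0% = growth of cultures given vehicle only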; conditions: S. cerevisiae sgs1 mgt1 strain, active compounds read high
Procedure, shortened: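 Read-out: growth inhibition vs vehicle controls. Cells: mutant yeast strain deficient in DNA damage repair.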

[8] = NCI Yeast Anticancer Drug Screen. Data for the CLN2oe strain (AID 163);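 also: 0% = growth of vehicle-only control cultures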; conditions: S. cerevisiae CLN2oe strain, active compounds read high
Procedure, shortened: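 Strain altered in cell-cycle control, incubated with compound; growth compared to solvent-treated controls.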

[9] = NCI Yeast Anticancer Drug Screen. Data for the cln2 rad14 strain (AID 165);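 also: 0% = growth equal to vehicle treated cultures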; conditions: S. cerevisiae cln2 rad14 strain, active compounds read high
Procedure, shortened: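 The screen exposed genetically defined yeast (cln2 rad14) to test compounds and scored growth inhibition relative to vehicle-treated controls.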

[10] = NCI Yeast Anticancer Drug Screen. Data for the bub3 strain (AID 167); conditions: S. cerevisiae bub3 mutant strain, active compounds read high
Procedure, shortened: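 Inhibition values come from growth of compound-treated mutant yeast normalised to vehicle-treated controls.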

[11] = NCI Yeast Anticancer Drug Screen. Data for the wt2 strain (AID 169);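 also: 0% = growth of vehicle-treated yeast cultures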; conditions: S. cerevisiae wt2 strain growth inhibition, active compounds read high
Procedure, shortened: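 Steps: yeast strain treated with compound; growth recorded; inhibition calculated relative to cultures given vehicle alone.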

[12] = NCI Yeast Anticancer Drug Screen. Data for the mlh1 strain (AID 171);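 also: 0% = growth of vehicle-treated control cultures of the same strain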; conditions: S. cerevisiae mlh1 strain growth inhibition, active compounds read high
Procedure, shortened: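 Yeast screen: mutant strain plus compound, growth scored against vehicle control wells.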

[13] = NCI Yeast Anticancer Drug Screen. Data for the sgs1 strain (AID 173);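 also: 0% = growth of vehicle-only control cultures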; conditions: S. cerevisiae sgs1 mutant, active compounds read high
Procedure, shortened: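 Inhibition of yeast growth served as the measure. The mutant strain was treated with each compound, and growth was normalised to cultures receiving vehicle alone.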

[14] = NCI Yeast Anticancer Drug Screen. Data for the mlh1 rad18 strain (AID 175); conditions: S. cerevisiae mlh1 rad18 strain growth inhibition, active compounds read high
Procedure, shortened: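 Compound-treated yeast growth, normalised to vehicle controls. Strain bears defined DNA repair mutations.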

[15] = NCI Yeast Anticancer Drug Screen. Data for the rad18 strain (AID 177); conditions: S. cerevisiae rad18 mutant growth inhibition, active compounds read high
Procedure, shortened: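 Inhibition values reflect reduced yeast growth compared with vehicle-treated controls, using a strain engineered with a DNA damage repair defect.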

[16] = at 5.0 µM (retest, dose inferred, filed as 0.5)
[17] = at 50.0 µM (retest, dose inferred, filed as 5.0)

Measured: growth inhibition

Cc1cccc2c1N=C(C(F)(F)F)CC2=O
inactive: [1]; at 1.2 µM 4% | [1]; at 3.7 µM 7% | [1]; at 11.0 µM 10% | [1]; at 33.0 µM 20% | [1]; at 100.0 µM 46% | [2]; at 1.2 µM -2% | [2]; at 3.7 µM -1% | [2]; at 11.0 µM 2% | [2]; at 33.0 µM 1% | [2]; at 100.0 µM 31% | [3]; at 1.2 µM 2% | [3]; at 3.7 µM 3% | [3]; at 11.0 µM 10% | [3]; at 33.0 µM 33% | [3]; at 100.0 µM 48% | [4]; at 1.2 µM 9% | [4]; at 3.7 µM 15% | [4]; [16] -120% | [4]; at 11.0 µM 23% | [4]; at 33.0 µM 24% | [4]; [17] 9% | [4]; at 50.0 µM 43.7% | [4]; at 100.0 µM 46% | [5]; at 1.2 µM 2% | [5]; at 3.7 µM 1% | [5]; [16] -43% | [5]; at 11.0 µM -5% | [5]; at 33.0 µM 9% | [5]; [17] 40% | [5]; at 50.0 µM 35% | [5]; at 100.0 µM 54% | [6]; at 1.2 µM 3% | [6]; at 3.7 µM -5% | [6]; at 11.0 µM 0% | [6]; at 33.0 µM 7% | [6]; at 100.0 µM 39% | [7]; [16] -44% | [7]; [17] 65% | [7]; at 50.0 µM 45% | [8]; at 1.2 µM -5% | [8]; at 3.7 µM -3% | [8]; at 11.0 µM 3% | [8]; at 33.0 µM 8% | [8]; at 100.0 µM 43% | [9]; [16] -49% | [9]; [17] 45% | [9]; at 50.0 µM 49.6% | [10]; at 1.2 µM -2% | [10]; at 3.7 µM -2% | [10]; [16] -61% | [10]; at 11.0 µM -1% | [10]; at 33.0 µM 1% | [10]; [17] 33% | [10]; at 50.0 µM 25% | [10]; at 100.0 µM 37% | [11]; at 1.2 µM -2% | [11]; at 3.7 µM -2% | [11]; at 11.0 µM -1% | [11]; at 33.0 µM 6% | [11]; at 100.0 µM 40% | [12]; at 1.2 µM -1% | [12]; at 3.7 µM 2% | [12]; at 11.0 µM 1% | [12]; at 33.0 µM 8% | [12]; at 100.0 µM 38% | [13]; at 1.2 µM 1% | [13]; at 3.7 µM -2% | [13]; at 11.0 µM 0% | [13]; at 33.0 µM 27% | [13]; at 100.0 µM 48% | [14]; [16] -100% | [15]; at 1.2 µM 0% | [15]; at 3.7 µM 1% | [15]; at 11.0 µM 3% | [15]; at 33.0 µM 9% | [15]; at 100.0 µM 43%
active: [14]; [17] 71% | [14]; at 50.0 µM 76.8%
